Bioassay records: PubChem, National Center for Advancing Translational Sciences (NCATS)
ELG1 repair inh = qHTS screen for small molecules that inhibit ELG1-dependent DNA repair in human embryonic kidney (HEK293T) cells expressing luciferase-tagged ELG1 | HEK293T ELG1-luciferase reporter, luminescence, 16 h; DNA damage induced by 5-fluorouridine | AID 504467, 2011 | 330,000 compounds, 2.3% hits | Potency, µM (highest dose often 46.1 µM), for the others: at the highest dose activity change, negative = inhibition, usual class: inhibitors; further: on the % scale 0 is the no-effect control and ±100 the full control effect; nearly all actives have a fitted effect of over 55% in size
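HEK293T cells expressing luciferase-tagged ELG1 (2,000/well) received 5-Fluorouridine plus compound or DMSO for 16 hr at 37 °C. Luciferase was read by ONE-Glo luminescence after 30 min at room temperature.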
FLuc modulator = qHTS profiling assay for firefly luciferase inhibitor/activator using purifed enzyme and Km concentrations of substrates (counterscreen for miR-21 project); Luciferin 4-monooxygenase (Photinus pyralis), P08659; purified FLuc, Km substrates, luminescence inhibition; Potency, µM (highest dose often 57.5 µM), inactives show top-dose activity change, negative = inhibition, actives largely listed as inhibitors; 360,000 compounds, 6.9% hits; AID 588342, 2011;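 further: plate controls were vehicle for no effect and reference inhibitor for full effect; nearly all actives have a fitted effect of over 55% in size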
Target sequence (P08659 whole entry, looked up): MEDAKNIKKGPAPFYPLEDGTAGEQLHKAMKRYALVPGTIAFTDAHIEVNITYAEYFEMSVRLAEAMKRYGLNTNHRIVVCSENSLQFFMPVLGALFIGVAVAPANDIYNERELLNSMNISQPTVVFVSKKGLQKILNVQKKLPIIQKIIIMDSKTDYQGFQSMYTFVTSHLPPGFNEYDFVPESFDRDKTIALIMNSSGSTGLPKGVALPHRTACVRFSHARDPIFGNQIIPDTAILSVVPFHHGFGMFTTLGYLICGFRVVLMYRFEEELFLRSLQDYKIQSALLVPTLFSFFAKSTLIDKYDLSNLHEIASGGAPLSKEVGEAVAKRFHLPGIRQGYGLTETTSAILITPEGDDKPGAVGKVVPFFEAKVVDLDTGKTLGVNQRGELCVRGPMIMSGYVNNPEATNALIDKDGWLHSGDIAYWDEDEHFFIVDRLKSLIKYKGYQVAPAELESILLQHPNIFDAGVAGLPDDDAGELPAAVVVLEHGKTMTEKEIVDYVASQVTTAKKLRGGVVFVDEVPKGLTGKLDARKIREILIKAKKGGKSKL
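Purified P. pyralis luciferase, 10 nM final, with Km-level 10 uM D-luciferin and 10 uM ATP in 50 mM Tris acetate pH 7.5, 10 mM Mg acetate, 0.01% Tween-20, 0.05% BSA; 6-point qHTS titration about 60 µM downward; luminescence read.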
NPC1 prom act = qHTS Assay for NPC1 Promoter Activators; Huh7 NPC1 promoter luciferase reporter, 24 h; Potency, µM (highest dose often 9.22 µM), without a hit: at the top dose activation, usual class: activators; 320,000 compounds, 2.4% hits; AID 485313, 2010; further: % of control where 0% means no effect; nearly all actives have a fitted effect of over 60% in size
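Stably transfected Huh7 (NPC1 promoter→luciferase), 1500 cells/well in Opti-MEM + 10% FBS, 2 h settle, then compound 24 h at 37 °C. Luminescence after 10 min with Amplite reagent.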
ELG1 genotox = qHTS screen for small molecules that induce genotoxicity in human embryonic kidney (HEK293T) cells expressing luciferase-tagged ELG1; AID 504466, 2011; Potency, µM (series often up to 46 µM), for the others: at the top dose activity change, positive = activation, usual class: activators; HEK293T ELG1-luciferase reporter, luminescence, 16 h; 330,000 compounds, 1.3% hits; further: % of control where 0% means no effect; nearly all actives have a fitted effect of over 60% in size
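16 hr compound incubation (37 °C, 5% CO2) of HEK293T cells carrying luciferase-tagged ELG1; luciferase then measured by ONE-Glo luminescence after 30 min at RT.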
SMN2 splice up = qHTS Assay for Enhancers of SMN2 Splice Variant Expression | Potency, µM (highest dose often 46.1 µM), for inactives: at the highest dose activity change, positive = activation, hits mostly activators | HEK293 SMN2-luciferase splicing reporter, luminescence, 30-36 h | 210,000 compounds, 2.8% hits; further: % of control where 0% means no effect; nearly all actives have a fitted effect of over 55% in size
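HEK293 cells carry an SMN2 minigene-luciferase reporter in which exon 7 inclusion puts luciferase in frame. Cells were seeded at 2000 cells/well, attached for 10-12 hours, then exposed to compounds for 30-36 hours at 37C before ONE-Glo luminescence.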
Rab9 prom act = qHTS Assay for Rab9 Promoter Activators | 320,000 compounds, 2.8% hits | AID 485297, 2010 | Potency, µM (titrated, usually from 9.22 µM), for inactives: at the highest dose activation, negative = inhibition, usual class: activators | Huh7 Rab9 promoter-luciferase reporter, luminescence, 24 h; further: % of control where 0% means no effect; nearly all actives have a fitted effect of over 60% in size
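Using Huh7 cells stably transfected with Rab9 promoter–luciferase, compounds were incubated 24 h at 37 °C, 5% CO2; luciferase luminescence was read 10 min after reagent addition.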
Starred values were filed as active, the others as inactive; ? = inconclusive; . = no result shown; [ ] = dose if it differs, or a comment. Hits are enriched below; roughly 9.4% of the tested compounds scored in any of these assays. The call rests on the fitted dose curve; in most records, active means well fitted curve in the direction sought with a large enough effect; inconclusive means small, poorly fitted or top-dose-only effect, or another doubt; inactive means no such curve, though single readings can be large; an effect the other way counts as inactive or inconclusive. Potency means the concentration at half of the fitted maximal effect.

SMILES | ELG1 repair inh | FLuc modulator | NPC1 prom act | ELG1 genotox | SMN2 splice up | Rab9 prom act
Cc1ccc2c(c1)C(=O)CCN2 | ? | 4% | 1% | 1% | -1% | -1%
Cc1c(C(=O)NC2CCCCC2)sc2ncnc(N3CCN(c4ccccc4)CC3)c12 | 12% | -16% | 0% | -8% | . | 0%
Cc1c(CC(=O)NCC(=O)O)c(=O)oc2cc3occ(-c4ccccc4)c3cc12 | 7% | 24µM* | -4% | 2% | . | -3%
COc1cccc(NC(=O)c2cccc(Cl)c2)c1 | ? | 3.4µM* | 2.5µM* | 2.1µM* | . | 2µM*
O=C(Nc1ccccc1N1CCOCC1)c1cnccn1 | -9% | 1% | -8% | 1% | 0% | 4%
CCCCNc1nc(Oc2ccc(=O)n(-c3ccccc3)n2)nc(N(C)C)n1 | . | -10% | . | . | -11% | .
Cc1ccc(CCNC(=O)C2CCC(=O)N(Cc3ccccc3F)C2)o1 (stereo not drawn) | ? | ? | ? | 18µM* | . | ?
Cc1ccc(C)c(C(=O)CSc2nc(-c3ccccc3)nc3c2CCCC3)c1 | . | 1% | . | . | -6% | .
Oc1ccc(-c2nc3ccc4ccccc4c3c3c2CCC3)cc1O | ? | 24µM* | -2% | 9% | -18%[1.84 µM] | 1%
Cc1ccc(-c2nc3ccccc3s2)cc1NC(=O)c1ccc2c(c1)OCO2 | ? | 4.8µM* | 11% | -1% | -4% | -3%
Cc1cc2ccccn2c1C(=O)c1ccc(F)cc1 | -13% | -1% | -3% | 2% | . | -1%
COC(=O)C(=O)C/C(=N/Nc1ncnc2ccccc12)c1ccc(Cl)cc1 | 2% | 9.5µM* | -7% | 5% | . | -1%
O=S(=O)(c1ccc(Br)s1)N1CCN(c2cccc(C(F)(F)F)c2)CC1 | . | 1% | . | . | -26% | .
COc1ccc2cc(-c3ccccc3)c(=O)oc2c1 | ? | 2.4µM* | 1.3µM* | 2.6µM* | . | 0.71µM*
O=C(Nc1ncc(Cc2cccc(C(F)(F)F)c2)s1)c1ccc(-c2cccc([N+](=O)[O-])c2)o1 | 12µM* | 6% | -10% | -5% | . | -15%
O=C(NCc1ccco1)c1ccc2c(c1)C(=O)N(Cc1ccccc1)C2=O | 1% | -4% | 1% | 0% | 2% | -7%
O=C(Nc1ccc(C#Cc2ccccc2)cc1)C1CC1 | ? | 5.4µM* | 2.5µM* | ? | 3.5µM* | 1.4µM*
Cc1nc(SCC(=O)Nc2nc3ccccc3s2)n[nH]1 | ? | ? | 24% | 12% | . | 24%
Cc1ccsc1/C=N/Nc1nc2ccccc2[nH]1 | ? | 3.4µM* | 2.5µM* | ? | 11µM* | 2.5µM*
Cc1nc(SCc2ccccc2F)c2cnn(-c3ccccc3)c2n1 | 29% | ? | 7% | 9% | 35µM* | ?
COC(=O)c1ccc(Oc2nc(Nc3ccc(C)c(C)c3)nc(N(C)C)n2)cc1 | 21µM* | ? | -5% | -16% | -7% | -1%
Cc1ccc(C)c(N2CCN(C(=O)c3ccc(NC(=O)c4nsc5ccccc45)cc3)CC2)c1 | . | 17µM* | . | . | . | .
c1cnc(SCCCOc2ccc3ccccc3c2)nc1 | ? | 17µM* | ? | 21µM* | 16% | ?
CCCSCCCNC(=O)C1CCN(c2nc3ccccc3nc2C(F)(F)F)CC1 | . | -15% | . | . | . | .
Cc1cc(C(=O)Nc2ccc([N+](=O)[O-])cn2)cs1 | ? | 11µM* | 2.5µM* | 9.2µM* | . | 3.5µM*
SMILES | ELG1 repair inh | FLuc modulator | NPC1 prom act | ELG1 genotox | SMN2 splice up | Rab9 prom act
COc1ccc(NC(=O)CN2CCN(c3ccccc3F)CC2)c(OC)c1 | . | 6% | . | . | . | .
CC1CCCCN1c1csc2ccc(F)cc2c1=O (stereo not drawn) | . | 7.6µM* | . | . | . | .
CCOc1ccc(NC(=O)CSc2oc(-c3ccc(C)cc3)nc2S(=O)(=O)c2ccc(C)cc2)cc1 | . | 2% | . | . | 7% | .
CCC(CC)C(=O)Nc1ccc(C(=O)Nc2cc(C)on2)cc1 | 5% | 0% | 5% | -12% | -38% | -2%
CC(=O)Nc1ccc(SCC(=O)c2c(N)n(Cc3ccccc3)c(=O)n(C)c2=O)cc1 | ? | 2% | 5% | -9% | . | 4%
COC(=O)c1ccccc1NC(=O)CSc1ccc(C)cc1 | 11% | -14% | -2% | 1% | 4% | 7%
COCc1cc(=O)n2c([nH]c3ccccc32)c1C#N | ? | 19µM* | -1% | 19% | ? | 8%
CCCn1c(SC(C(=O)Nc2cc(C)ccc2OC)c2ccccc2)nc2ccccc2c1=O (stereo not drawn) | 18µM* | 3% | -2% | -5% | -1% | -4%
Cc1ccc(NC(=O)NCc2ccc3[nH]c(C)cc3c2)cc1 | 23% | ? | 14% | 4% | 22µM* | 13%
COc1ccc(C2=CC(c3ccc(F)cc3)n3nnnc3N2)cc1 (stereo not drawn) | 4% | 3% | 21% | ? | 0% | ?
Cc1cccc(NC(=O)NCc2ccccn2)c1 | ? | ? | 8% | 9% | 18% | -1%
COc1ccccc1CNC(=O)c1cc(S(=O)(=O)N2CCCCCC2)cn1C | . | -3% | . | . | . | .
CCc1cc(C(=O)NNC(=S)Nc2cccc(C)c2)cs1 | ? | 3.4µM* | 3.5µM* | 13% | 14µM* | 3.2µM*
O=C(NCc1ccccc1Cl)C1CCN(S(=O)(=O)Cc2ccccc2)CC1 | . | 6% | . | . | . | .
CS(=O)(=O)c1ccc(Cl)c(NC(=O)COC(=O)CNC(=O)c2cccs2)c1 | 30% | 4% | -3% | 12% | . | 3%
Clc1ccccc1CSc1nnc(-c2ccncc2)o1 | ? | 17µM* | ? | 9% | 10µM* | ?
Cc1ccn2c(NC3CCCC3)c(-c3cccs3)nc2c1 | ? | 19µM* | 16% | -3% | 9% | ?
CC(C)(C)C(=O)N1CCN(c2ccc(NC(=O)c3ccc([N+](=O)[O-])o3)cc2)CC1 | ? | -2% | -5% | -9% | . | 1%
COc1ccc(S(=O)(=O)Nc2cccc(-c3ccc(N4CCOCC4)nn3)c2)cc1F | . | 6.7µM* | . | . | . | .
Cc1noc(C)c1-c1ccc2ncnc(NCc3cccc(-c4ccccc4)c3)c2c1 | . | -15% | -2% | . | . | -3%
CC(C)(C)C(=O)Nc1ccc2oc(-c3cc(F)c(F)cc3Cl)nc2c1 | ? | 2.7µM* | ? | 5.2µM* | 25% | 4.5µM*
COc1ccccc1Nc1nc2ccccc2[nH]1 | ? | 9.5µM* | ? | 11% | 6% | ?
CCc1nnc(SCc2ccc(OC)cc2)c2cc3sc(C)cc3n12 | . | 0% | . | . | . | .
